High-throughput results as filed in PubChem.
L3MBTL1 block – inhibitors of human L3MBTL1 | 230,000 compounds, 0.66% hits | AID 485360 | AlphaScreen L3MBTL1–H3K9me1 peptide binding | Q9Y468 | Potency, µM (top dose mostly 57.1 µM), for inactives: at the highest dose activity, negative = inhibition, most hits filed as inhibitors; note: % is set by controls: 0 for no effect and ±100 for the full control effect; nearly all actives have a fitted effect of over 60% in size
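L3MBTL1 50 nM + b-AHA-H3(1-15)K9me1 75 nM, 30 min RT; compound added, 30 min RT; streptavidin donor/Ni-chelate acceptor beads 10 ug/mL each final, 30 min RT dark; AlphaScreen read.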
JMJD2A Tudor – JMJD2A Tudor domain (human) inhibition | O75164 | AlphaScreen JMJD2A-Tudor / H3K4me3 peptide binding | Potency, µM (titrated, usually from 114 µM), for inactives: at the top dose activity change, negative = inhibition, most hits filed as inhibitors | 390,000 compounds, 4.4% hits | AID 504339; note: % is set by controls: 0 for no effect and ±100 for the full control effect; nearly all actives have a fitted effect of over 50% in size
Target sequence (O75164 whole entry, looked up, the tested form may be a part): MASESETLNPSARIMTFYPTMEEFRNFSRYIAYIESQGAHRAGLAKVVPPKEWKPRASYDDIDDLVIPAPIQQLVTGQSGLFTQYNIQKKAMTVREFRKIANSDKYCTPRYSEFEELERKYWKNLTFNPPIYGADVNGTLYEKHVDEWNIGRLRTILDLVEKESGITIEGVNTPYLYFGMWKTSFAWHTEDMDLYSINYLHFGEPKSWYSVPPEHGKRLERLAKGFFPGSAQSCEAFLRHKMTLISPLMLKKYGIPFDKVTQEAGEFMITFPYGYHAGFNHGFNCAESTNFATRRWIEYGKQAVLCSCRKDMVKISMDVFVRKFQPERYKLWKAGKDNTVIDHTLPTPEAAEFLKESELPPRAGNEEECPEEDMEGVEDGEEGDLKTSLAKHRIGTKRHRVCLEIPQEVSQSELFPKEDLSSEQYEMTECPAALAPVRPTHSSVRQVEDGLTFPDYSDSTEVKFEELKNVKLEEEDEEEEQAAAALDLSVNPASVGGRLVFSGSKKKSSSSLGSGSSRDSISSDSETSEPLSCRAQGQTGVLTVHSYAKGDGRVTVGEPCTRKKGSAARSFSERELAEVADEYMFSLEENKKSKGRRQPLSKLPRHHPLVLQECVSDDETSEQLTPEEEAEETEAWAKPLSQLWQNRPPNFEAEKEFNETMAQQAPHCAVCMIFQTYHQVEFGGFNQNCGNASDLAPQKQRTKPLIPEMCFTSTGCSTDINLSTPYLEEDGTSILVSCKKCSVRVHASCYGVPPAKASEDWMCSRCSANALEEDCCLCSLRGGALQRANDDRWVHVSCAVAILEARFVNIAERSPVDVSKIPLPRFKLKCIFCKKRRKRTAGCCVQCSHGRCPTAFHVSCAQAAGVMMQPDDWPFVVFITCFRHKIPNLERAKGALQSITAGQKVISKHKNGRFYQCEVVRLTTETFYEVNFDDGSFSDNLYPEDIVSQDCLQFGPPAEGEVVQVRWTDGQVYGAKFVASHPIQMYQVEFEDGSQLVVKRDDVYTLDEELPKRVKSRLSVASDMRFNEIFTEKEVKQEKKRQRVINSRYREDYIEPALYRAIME
G9a block – blocks human histone lysine methyltransferase G9a; Q96KQ7; Potency, µM (series often up to 102 µM), inactives show top-dose activity, negative = inhibition, hits mostly inhibitors; 350,000 compounds, 8.8% hits; G9a H3K9 monomethylation, AlphaScreen, 2 h; note: % is set by controls: 0 for no effect and ±100 for the full control effect; nearly all actives have a fitted effect of over 75% in size
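Quantitative HTS format: methyltransferase activity on a biotin-tagged H3K9 peptide is measured by AlphaScreen, using a rabbit anti-monomethyl-H3K9 antibody with streptavidin donor and anti-IgG acceptor beads. Final levels are 20 nM enzyme, 500 nM peptide, 20 uM SAM; 2 h RT.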
HP1b chromo inh – HP1-beta chromodomain-methylated histone interaction inhibition; 390,000 compounds, 0.56% hits; AID 540317; AlphaScreen HP1-beta / biotin-H3K9me3 peptide binding; P83916; Potency, µM (top dose mostly 114 µM), without a hit: top-dose activity change, negative = inhibition, actives largely listed as inhibitors; note: nearly all actives have a fitted effect of over 70% in size
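Compound inhibition of the preformed complex between 50 nM HP1-beta and 50 nM biotinylated H3K9me3 peptide was read by AlphaScreen. Buffer was PBS pH 7.4 with 0.01% Tween-20. Incubations ran 30 min at room temperature, with 10 ug/mL donor/acceptor beads.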
GLS inhibitor – inhibitors of human glutaminase (GLS) | O94925 | GLS enzymatic activity, qHTS titration | Potency, µM (series often up to 45.5 µM), for the others: top-dose activity change, negative = inhibition, hits mostly inhibitors | 410,000 compounds, 0.21% hits | AID 624170; note: % is set by controls: 0 for no effect and ±100 for the full control effect
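hKGA; 45 mM KH2PO4 pH 8.2 + 0.02% Tween-20; cpd via pin tool; 1 mM Gln soln; GluOx/HRP/Amplex Red; RT 30 min; fluor. t0 & final.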
BAZ2B inh – BAZ2B (human) inhibition; AlphaScreen BAZ2B-H3K14Ac peptide displacement; Potency, µM (top dose mostly 114 µM), for inactives: at the top dose activity change, negative = inhibition, most hits filed as inhibitors; 360,000 compounds, 4.4% hits; AID 504333; note: % is set by controls: 0 for no effect and ±100 for the full control effect; nearly all actives have a fitted effect of over 60% in size
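Protein-peptide AlphaScreen: BAZ2B 50 nM, b-H3K14Ac 50 nM, 1x PBS pH 7.4 + 0.01% Tween-20. Preincubation 30 min RT; cpd 30 min RT (top 110 uM); beads 20 min RT, light-protected.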
* = called active by the depositor; ? = inconclusive; nt = no result given; [ ] = remark or other dose. Hits are enriched below; roughly 10% of the tested compounds scored in any of these assays. Calls come from the whole dose curve; as a rule, active = well fitted curve in the direction sought with a large enough effect; inconclusive = small, poorly fitted or top-dose-only effect, or another doubt; inactive = no such curve, though single readings can be large; an effect the other way counts as inactive or inconclusive. Potency is the fitted concentration of half-maximal effect.

SMILES | L3MBTL1 block | JMJD2A Tudor | G9a block | HP1b chromo inh | GLS inhibitor | BAZ2B inh
Cc1ccc(S(=O)(=O)C(CNC(=O)c2ccccc2F)c2cccs2)cc1 (stereo not given) | nt | -14% | 15%[59 µM] | 14%[57 µM] | 5% | 12%
CCOc1ccc(S(=O)(=O)N(CC(=O)NCCSc2ccccc2)c2ccccc2)cc1 | nt | -1% | -27%[59 µM] | 18% | 5% | 3%
COC(=O)c1ccsc1NC(=O)CN1CCN(Cc2ccc3c(c2)OCO3)CC1 | 8% | -30% | -3% | 15% | 0% | -1%
CCOC(=O)c1ccccc1S(=O)(=O)N1CCN(c2nc(-c3cccs3)nc3ccccc23)CC1 | nt | ? | nt | 21% | nt | nt
COC(=O)c1ccc(NC(=O)C2CCCO2)cc1 (stereo not given) | 6% | -13% | -13% | 23% | -2% | 14%
C/C(CCc1ccc2c(c1)OCO2)=N\N=C(/N)SC1CC(=O)N(c2ccccc2F)C1=O (stereo not given) | -3% | -10% | 33%[0.501 µM] | 24% | 8% | 16µM*
O=C(CN1C(=O)CCSc2ccc(S(=O)(=O)N3CCCC3)cc21)Nc1cccc(F)c1 | nt | -10% | 1%[59 µM] | 22%[57 µM] | -5% | 4%
Cc1ccc(CN2CCN(C3CCN(C(=O)OC(C)(C)C)CC3)C(=O)C2=O)cc1 | nt | -17% | -8%[59 µM] | 11% | -10% | -14%
CCn1c(CN2CCN(c3cccc(C)c3C)CC2)n[nH]c1=S | -9% | -13% | 7.9µM* | 25% | 0% | -8%
CC(C)(C)NC(=O)NC(=O)CN1CCCc2ccccc21 | nt | -30% | ? | -10% | -10% | -22%
Cc1cc(Cl)c(OCCCn2cncn2)c(Br)c1 | -10% | -10% | 9%[12.7 µM] | 60% | -4% | 0%
Cc1ccc(/C=C2\SC(=S)N(CCC(=O)NNC(=O)c3cccc(O)c3)C2=O)cc1 | nt | -12% | 33% | 13%[57 µM] | 14% | -17%
CCC(C(=O)N1CCN(c2ccccc2)CC1)n1nc(C)c2sc3ccccc3c2c1=O (stereo not given) | nt | -9% | -5%[59 µM] | 18% | 2% | 0%
O=C(CSc1ncnc2sc3c(c12)CCCCC3)NCc1ccco1 | nt | -16% | ? | 29% | 12% | ?
CCOc1cc(CNC(=O)CSc2n[nH]c(-c3ccccc3)n2)cc(OCC)c1OCC | nt | -12% | -10%[59 µM] | 13%[57 µM] | 6% | 6%
COc1ccccc1CNC(=O)COC(=O)c1cccc(S(=O)(=O)N2CCOCC2)c1 | 6% | -3% | 13µM* | 13% | -5% | -1%
Nc1nc(NCc2ccc(Cl)cc2)c2[nH]cnc2n1 | nt | -27% | nt | 11% | nt | nt
Cc1noc(C)c1-c1ccc2ncnc(NCc3cccc(C(F)(F)F)c3)c2c1 | nt | -8% | nt | nt | nt | nt
CC(=O)NC1[C@H]([C@H](O)[C@H](O)CO)OC(C(=O)O)=C[C@H]1N=C(N)N (stereo not given in full) | nt | nt | 36%[59 µM] | nt | -10% | nt
CCOC(=O)CSc1nc2c(sc(=S)n2-c2ccccc2OC)c(=O)n1Cc1ccco1 | -6% | -33% | 45µM* | -13% | 8% | -37%
Cc1ccc(OCC(=O)c2c(O)c3ccccc3oc2=O)cc1C | -1% | 40µM* | 12%[12.7 µM] | 16% | 15% | ?
COc1cccc(-c2nnc(SCC(=O)NCc3ccc4c(c3)OCO4)n2Cc2ccco2)c1 | nt | -11% | 45µM* | 25% | 9% | ?
Cc1ncc(CN2CCCC(C(=O)Nc3ccc(-c4ccco4)cc3)C2)cn1 (stereo not given) | nt | -24% | 10%[0.501 µM] | 14%[57 µM] | 1% | 79µM*
COc1ccc(CNC(=O)CC2C[C@H](C(=O)N3CCOCC3)[C@@]3(CCC4CCCC4)c4[nH]c5ccccc5c4CCN3C2=O)cc1OC (stereo not given in full) | -5% | ? | nt | -6% | 2% | nt
Cc1cc(C)c2c(=O)n(CC(=O)Nc3ccc(Br)c(C)c3)sc2n1 | 3% | 2.5µM* | 0.32µM* | ? | -18% | ?
SMILES | L3MBTL1 block | JMJD2A Tudor | G9a block | HP1b chromo inh | GLS inhibitor | BAZ2B inh
CCOC(=O)c1cc2c(=O)n3ccccc3nc2n(Cc2ccco2)c1=NC(=O)c1cccnc1 | -5% | ? | 56µM* | 12% | 7% | ?
CC(C)(C)c1ccc(S(=O)(=O)NCc2nc3cccnc3n2Cc2ccccc2Cl)cc1 | nt | -19% | 12%[59 µM] | 11%[57 µM] | 8% | -8%
CCCC[C@]12Cc3ccccc3C(O1)c1c(c3ccccc3oc1=O)O2 | nt | nt | ? | nt | nt | 1%[22.9 µM]
COc1ccc(N=Nc2nc3cc(Br)c(Br)cc3n2C)c(OC)c1 | ? | 32µM* | ? | 45µM* | -13% | 35µM*
CCOC(=O)c1[nH]c(C)c(CCC(=O)Nc2ccc(N(CC)CC)cc2C)c1C | nt | -28% | 14µM* | 1%[57 µM] | 14% | -18%
CC(Sc1nnc(COc2ccc(Cl)cc2)o1)C(=O)Nc1ccc(N2CCOCC2)cc1 (stereo not given) | 1% | -11% | 35µM* | 19% | 9% | 13%
O=c1c2cn[nH]c2[nH]c(=S)n1-c1ccccc1 | 4% | 79µM* | 8.9µM* | 5% | 8% | -4%
CCn1c(SCC(=O)N2CCN(c3ccc(F)cc3)CC2)nc2ccccc2c1=O | nt | -16% | -22%[59 µM] | -12% | 10% | -34%
Nc1c(C(=O)Nc2ccc(OC(F)(F)F)cc2)nnn1Cc1ccccc1 | nt | 3% | 1%[59 µM] | 38% | -2% | -8%
CCOC(=O)c1c(C)[nH]c(C(=O)N2CCN(c3ccc(OC)cc3)CC2)c1C | -23% | ? | 45µM* | -22% | -2% | 40µM*
CC(C)Oc1ccc(CNS(=O)(=O)c2cnc(N)nc2)cc1 | nt | -12% | 12%[59 µM] | 22%[57 µM] | 5% | 0%
Cc1ccc(C(=O)NCC(=O)OCC(=O)c2cccc3ccccc23)cc1 | nt | 3%[57.1 µM] | nt | 12%[57 µM] | nt | nt
Cc1ccc(-c2noc(C3CCCN(C(=O)C4CCCCC4)C3)n2)o1 (stereo not given) | nt | -14% | 11µM* | 17% | 3% | -6%
COc1cccc(C2Nc3c(F)cc(Br)cc3C3C=CCC32)c1OC (stereo not given) | 11% | 8% | -2% | 59% | -2% | 8%
COc1ccc(NC(=O)c2ccco2)cc1NC(=O)COc1ccccc1Cl | nt | -4% | 26%[59 µM] | 30% | -12% | 1%
CCNCCNC(=O)c1c(O)c2ccccc2n(CC)c1=O | -1% | -25% | 11µM* | 19% | 0% | -6%
COc1ccccc1Nc1nc(N)nc(CSC(=S)N2CCN(c3ccccc3)CC2)n1 | -29% | -31% | -40% | 14% | -3% | -33%
Nc1c(/C=C2/C=CC(=O)C(O)=C2)c(=O)nc2sc(CC(=O)N3CCOCC3)nn12 | nt | 20µM* | nt | ? | 3% | nt
